What follows are sequences tested on THRa homodimer (NR concentration 90 nM) (assay: PBM binding z-score (relative to random genomic background probes); higher = stronger binding; sequences stand for … in GC…GCGATTGACAGCGTAGAATGAAGG).
Procedure, shortened: (§1)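 Ligand-free nuclear receptor dimers were applied to custom Agilent 4×180K protein-binding microarrays whose double-stranded probes carried direct-repeat seeds, single-nucleotide variants, half-site ablations and random human genomic background sequences in 34-nt variable regions. Incubation lasted 1 h. Binding z-scores were computed against the random background probes from regression-normalized fluorescence.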

Row | Sequence | PBM binding z-score
1 | ACAGACAGGTGAGTGAAGGTAAATCAGCTGGACG | -0.577
2 | CCTACGGGGCCATTCAGAGGTCATTGATCATATG | 1.77
3 | TCTGCTAGGTGAGTTGGTCAGCTAACGAGCTGCC | -0.955
4 | AGAATGAGGTTAAGCTCAGGGAAACAGAATACAT | 0.503
5 | CGTCCAAGGTGAAAGGTCAGTGAAGAGATGACGG | 1.23
6 | CCGACTGGGGCATAAGGTTGCCATAAGCCAGCCC | -0.00565
7 | TGTCATAGTTCAAAGGTAACGTAAGTATCCACAC | 0.118
8 | CCTAGCAGGCCAATCTGGGTCACTCATGGCTTGA | 0.363
9 | GATACAGGGTCAGCTGGAGGCCAGAGTATGGAAA | 0.136
10 | ATACCAAGGTGATCGTGAGGTCGTCGATACTAAC | 2.54
11 | ATCTCGAGGTAAGACTCAGTTCAGTGAAGAACGC | 0.382
12 | CGAACGAGGGCATGAGATGATAGCAAATGCCGAT | -0.224
13 | AGTCAAAGTTCAGGACGAGGTAAGGTAAAGCACG | 2.26
14 | TGTCGGAGGACACGAAAGGTCAGAGCTCGACATC | 1.3
15 | ATCTCTAGGTAAAGATAGTTCAGTGCATGCAAAT | 0.229
16 | ATCCCTAGGTAAAAGTTCAGTGAATCCCGAGGAT | 0.117
17 | CCTTACGGGTAACTGACAGGTTATAGCATTTGGA | -0.293
18 | CCTGACGGGTCAAGGTTATAGCACGGGTGGTACG | 0.682

The sequences below were run on VDR homodimer (NR concentration 270 nM) in the same assay as above.
Procedure, shortened: as §1

Row | Sequence | PBM binding z-score
19 | CCTAGTTGGTCAGGAGGTCACGCACCGGATATGA | 2.71
20 | ATCTCTAGTTAAAAGTTCAGTGAATCCCGAGGAT | 2.12
21 | CAAACTAGGTCAAGAGGTCAACGTCCGCTTCCCG | 3.84
22 | CCTAGCAGGCCAACCTGGGTCACTCAAGGCTTGA | -0.163
23 | CCGACTGGGGCAAATGTTACCATACTCAGTACGA | -0.144
24 | TCTGCTAGGTCACCGATGGTCAGCTAATCTGCTA | -0.0284
25 | ACTATTAGTTGACTGAGGGCAACCGATACGACGC | 1.71
26 | CAAACTAGGTCACAGAAGTCAAAGTCCGTGCGTA | 1.16
27 | AGTAGCAGGCCAAGTTTGGGTCACTCAAACAAAG | 0.19
28 | TCTGCTTGGTCAGTTGGTCAGCTAACGAGCTGCC | -1.2
29 | ATATGTAGGTTATCGGGTCATTGAGTTTGCGCAT | 5.54
30 | CCTTACGGGTCACGAGGATATAGCACGACGAGCG | 0.89
31 | CCGAGTAGGTTATGGGGGATTCAGGCAACGGTGA | 1.12
32 | TCATATAGGTAATACAGGTGAAACTCGGCATCTA | 0.169
33 | CCGACTGGAGCATAAGGTTACCATAAGCCAGCCC | 0.144
34 | CCTTACGGGTCATTCCAGGTTATAGCATCGGAGT | 2.59
35 | AGAATGAGGTTACCAAAGATGAGGGAAACGCTTG | 0.767
36 | GCTTGTATATCAAGGTTAAGAAAGACTAAGCTAA | -0.0299
37 | TCTAGTTGGTCACGGAGCTCACACACGACGGGTA | -0.521
38 | GCTTACGGGTCAACGGTTATAGCATGAATAGAAT | 0.695

Row | Sequence | PBM binding z-score
39 | TCTATTTGTTGAAGGGCAACCGACGAGTCCGTTT | 1.92
40 | ATCGAAAGGTCGACGAGGTGAGCATACACCGTTT | 0.518
41 | ACAGACAGGTGAGTGAAGGTAAATCAGCTGGACG | -0.366
42 | CCTACGGGGCCATTCAGAGGTCATTGATCATATG | 4.91
43 | TCTGCTAGGTGAGTTGGTCAGCTAACGAGCTGCC | -0.985
44 | AGAATGAGGTTAAGCTCAGGGAAACAGAATACAT | -0.00367
45 | CGTCCAAGGTGAAAGGTCAGTGAAGAGATGACGG | 1.08
46 | CCGACTGGGGCATAAGGTTGCCATAAGCCAGCCC | -0.0503
47 | TGTCATAGTTCAAAGGTAACGTAAGTATCCACAC | 1.23
48 | CCTAGCAGGCCAATCTGGGTCACTCATGGCTTGA | 0.00452
49 | GATACAGGGTCAGCTGGAGGCCAGAGTATGGAAA | 0.57
50 | ATACCAAGGTGATCGTGAGGTCGTCGATACTAAC | 1.95
51 | ATCTCGAGGTAAGACTCAGTTCAGTGAAGAACGC | 1.13
52 | CGAACGAGGGCATGAGATGATAGCAAATGCCGAT | 0.831
53 | AGTCAAAGTTCAGGACGAGGTAAGGTAAAGCACG | 2.09
54 | TGTCGGAGGACACGAAAGGTCAGAGCTCGACATC | 1.38
55 | ATCTCTAGGTAAAGATAGTTCAGTGCATGCAAAT | 1.15
56 | ATCCCTAGGTAAAAGTTCAGTGAATCCCGAGGAT | 1.71
57 | CCTTACGGGTAACTGACAGGTTATAGCATTTGGA | -0.157
58 | CCTGACGGGTCAAGGTTATAGCACGGGTGGTACG | 1.34

Reference: the supplement of paper PMC6555819
